Common to all, as to experiment: qHTS profiling for inhibitors of Plasmodium falciparum proliferation (AID 504749); also: nearly all actives have a fitted effect of over 60% in size
Common to all, as to conditions: P. falciparum in erythrocytes, SYBR Green DNA, 72 h; series mostly up to 28.7 µM
Background: Quantitative high-throughput screening tests each substance at several concentrations.

Experiment [1] has as its system DIV17. An outline of the steps:
(§1)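 SYBR Green fluorescence (ex 485 nm, em 535 nm) reports parasite DNA after 72 h compound exposure of infected red cells at 0.3% parasitemia, 2.5% hematocrit; signal normalized to 0.29 uM artemisinin and vehicle wells.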

The subject of experiment [2] is DIV30. In outline: as §1
The subject of experiment [3] is Dd2. In outline:
as §1

The test system of experiment [4] is ECU. An outline of the steps:
as §1

The subject of experiment [5] is GB4. In outline:
as §1

Experiment [6] concerns HB3. An outline of the steps: as §1
Experiment [7] concerns ICS. In outline: as §1
Experiment [8] concerns JCK. In outline:
as §1

In experiment [9] the test system is N140. In outline: as §1
Experiment [10] concerns P93_24. An outline of the steps:
as §1

The test system of experiment [11] is P94_40. In outline:
as §1

The test system of experiment [12] is PAD. In outline: as §1
The test system of experiment [13] is PC26. In outline: as §1
The test system of experiment [14] is PC49. In outline: as §1
Experiment [15] concerns SC27B. In outline:
as §1

Experiment [16] deals with TAB109. In outline:
as §1

Experiment [17] has as its system TAB113. An outline of the steps: as §1
Experiment [18] relates to TAB165. An outline of the steps: as §1
Experiment [19] relates to FAB9. An outline of the steps:
as §1

For experiment [20], the system named is PC15. In outline: as §1

Results filed as inconclusive are left out. The source made the active and inactive calls. Calls follow the shape of the dose curve; as a rule, active = well fitted inhibition curve with a large enough effect; inconclusive = small, poorly fitted or top-dose-only effect; inactive = flat fitted curve, though single readings scatter.

We go through twelve molecules from PubChem BioAssay (NCATS).
Potency is read from the fitted curve at half-maximal effect.

Regarding `O=C(c1ccc(F)cc1)C1CCN(CCn2c(=S)[nH]c3ccccc3c2=O)CC1`, the Potency in [1] is 13.5 µM (active); in experiment [2], 12 µM (active); in experiment [3] it was 11.2 µM (active); in experiment [4], 4.47 µM (active); in experiment [5] it was 12 µM (active); in experiment [6], 11.2 µM (active). In addition, the Potency was 5.01 µM (active) in experiment [7]; 11.2 µM (active) in experiment [8]; 5.01 µM (active) in [9]; 3.98 µM (active) in experiment [10]; 3.16 µM (active) in experiment [11]; 8.91 µM (active) in experiment [12]. The Potency in [13] was 8.49 µM (active); in experiment [14], 11.2 µM (active); in [15] it was 3.16 µM (active); in experiment [16], 4.47 µM (active); in experiment [17] it was 3.98 µM (active); in experiment [18] it was 5.01 µM (active).
`O=C1C(O)=C(O)C(=O)C(O)=C1O`: the Potency result in experiment [1], in experiment [2], in [4], in experiment [19], in experiment [5] and in experiment [6] was “inactive” each time. Also, the Potency entry in experiment [8], in experiment [9], in experiment [10], in [11], in [12] and in [20] was “inactive” in each case. Also, the Potency result in experiment [13], in experiment [14], in experiment [15], in experiment [16], in experiment [17] and in experiment [18] was “inactive” throughout. The Potency in experiment [3] is 10 µM (active).
On to `CC(=O)OCC(=O)[C@H]1CC[C@H]2[C@@H]3CCC4=CC(=O)CC[C@]4(C)[C@H]3CC[C@]12C`, for which the Potency entry in experiment [1], in experiment [2], in [3], in experiment [4], in experiment [19] and in experiment [5] was “inactive” throughout. The Potency entry in experiment [6], in experiment [8], in [9], in [10], in experiment [11] and in experiment [12] was “inactive” each time. The Potency entry in [20], in [13], in [14], in experiment [15], in [16] and in experiment [17] was “inactive” throughout. Further, the Potency entry in experiment [18] is “inactive”.
With `CCN(CC)CCNC(=O)COc1ccc(OC)cc1`, the Potency result in [1], in [2], in [3], in experiment [4], in experiment [19] and in experiment [6] was “inactive” each time. The Potency result in experiment [7], in experiment [8], in experiment [9], in experiment [10], in [11] and in experiment [12] was “inactive” in each case. The Potency entry in [20], in [13], in [14], in [15], in experiment [16] and in [17] was “inactive” each time. In addition, the Potency entry in experiment [18] is “inactive”.
Regarding `C#C[C@]1(O)CC[C@H]2[C@@H]3CCc4cc(OC)ccc4[C@H]3CC[C@@]21C`, the Potency entry in experiment [1], in experiment [2], in experiment [3], in experiment [4], in experiment [19] and in experiment [5] was “inactive” in each case. Further, the Potency result in experiment [6], in experiment [8], in [9], in experiment [10], in [11] and in [12] was “inactive” in each case. Besides, the Potency entry in [20], in experiment [13], in experiment [14], in [15], in [16] and in experiment [17] was “inactive” throughout. Besides, the Potency entry in experiment [18] was “inactive”.
For the molecule `O[C@@H](c1cc(C(F)(F)F)nc2c(C(F)(F)F)cccc12)[C@H]1CCCCN1`, the Potency is 0.0338 µM (active) in experiment [1]; 0.0338 µM (active) in experiment [2]; 0.0282 µM (active) in experiment [3]; 0.0126 µM (active) in experiment [4]; 0.0708 µM (active) in experiment [19]; 0.0269 µM (active) in experiment [5]. Further, the Potency in experiment [6] was 0.0562 µM (active); in experiment [7], 0.0089 µM (active); in experiment [8], 17.8 µM (active); in experiment [9] it was 0.01 µM (active); in experiment [10], 0.0316 µM (active); in experiment [11] it was 0.0126 µM (active). Further, the Potency in [12] was 0.0112 µM (active); in experiment [13], 0.0478 µM (active); in [15], 0.0251 µM (active); in experiment [16] it was 0.0158 µM (active); in [17] it was 0.01 µM (active); in experiment [18] it was 0.0316 µM (active).
Consider `Oc1c(Cl)cc(Cl)c(Cl)c1Cc1c(O)c(Cl)cc(Cl)c1Cl`, for which the Potency was 12 µM (active) in [1]; 13.5 µM (active) in experiment [2]; 12.6 µM (active) in experiment [3]; 12.6 µM (active) in [4]; 15.1 µM (active) in [5]; 7.08 µM (active) in experiment [7]. Moreover, the Potency in [10] was 8.91 µM (active); in experiment [14], 8.91 µM (active); in experiment [15], 10 µM (active); in experiment [16], 11.2 µM (active); in experiment [17] it was 12.6 µM (active); in experiment [18], 7.94 µM (active). In addition, in experiment [19], the Potency result was “inactive”.
Take `COc1cc(C(=S)N2CCOCC2)ccc1O`: the Potency result in [1], in experiment [2], in experiment [3], in [4], in experiment [19] and in experiment [5] was “inactive” in each case. The Potency result in experiment [6], in experiment [7], in experiment [8], in [9], in [10] and in experiment [11] was “inactive” in each case. The Potency result in experiment [12], in [20], in experiment [13], in experiment [14], in [15] and in [16] was “inactive” throughout. Moreover, in experiment [18], the Potency result was “inactive”.
With `Cc1cccc(C)c1NC(=O)CN1CCCC1`, the Potency entry in experiment [1], in experiment [2], in [3], in [4], in experiment [19] and in experiment [5] was “inactive” throughout. Besides, the Potency entry in experiment [6], in experiment [7], in experiment [8], in [9], in experiment [10] and in experiment [11] was “inactive” throughout. Also, the Potency result in [12], in experiment [20], in experiment [13], in experiment [14], in experiment [15] and in experiment [16] was “inactive” in each case. Moreover, in experiment [18], the Potency result is “inactive”.
Consider `NC(=S)N/N=C/c1cccnc1`, for which the Potency result in experiment [1], in experiment [2], in [3], in experiment [4], in experiment [19] and in [5] was “inactive” each time. The Potency entry in experiment [6], in [7], in experiment [8], in experiment [9], in experiment [10] and in [11] was “inactive” throughout. For the same molecule, the Potency entry in [12], in experiment [20], in [13], in [14], in experiment [15] and in [16] was “inactive” in each case. Further, the Potency entry in experiment [17] and in experiment [18] was “inactive” throughout.
Take `CCOc1ccccc1C(N)=O`: the Potency result in experiment [1], in experiment [2], in experiment [3], in experiment [4], in experiment [19] and in experiment [5] was “inactive” each time. Moreover, the Potency entry in experiment [6], in experiment [7], in experiment [8], in experiment [9], in [10] and in experiment [11] was “inactive” in each case. Besides, the Potency entry in [12], in experiment [20], in experiment [13], in [14], in experiment [15] and in experiment [16] was “inactive” throughout. Besides, the Potency entry in [17] and in [18] was “inactive” throughout.
Take `Cn1c(=O)c2[nH]c(Br)nc2n(C)c1=O`: the Potency entry in [1], in experiment [2], in [3], in experiment [4], in [19] and in [5] was “inactive” each time. In addition, the Potency entry in experiment [6], in [7], in experiment [8], in experiment [9], in experiment [10] and in experiment [12] was “inactive” in each case. The Potency result in experiment [20], in [13], in experiment [14], in [15], in experiment [17] and in experiment [18] was “inactive” each time.
